Assay results reported in the supplement of paper PMC12494721.
Where a name gives a salt, the structure may show the parent alone.

Tests used:
Details in all cases: 20 µM; incubation time: 27 h, anaerobic, 37 °C;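 for the amine columns active = adjusted P below 0.05 in both replicates with a change the same way and a mean fold change under 0.8 or over 1.25; inactive = the rest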
[1] = system: Clostridium sporogenes DSM 1664; experiment: growth (OD595) fold change vs plate DMSO controls (fold change (ratio)); higher = more growth
Outline: (§1)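 Growth is the fold change relative to the median of plate DMSO controls. Readings came from anaerobic mGAM cultures in 96-well plates grown for 27 h at 37 °C and read at 595 nm. They were blank-subtracted, corrected for compound background with 20 µM compound solutions in water, and converted to OD with a calibration factor of 5. Values are means of 2 biological replicates, and fold changes above 1.5 were set to NA.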

Escherichia coli IAI1 [2] = experiment: as above
Outline: as §1

[3] = system: Klebsiella aerogenes DSM 30053; experiment: as above
Outline: as §1

[4] = system: Ruminococcus gnavus DSM 108212; experiment: as above
Outline: as §1

[5] = system: Klebsiella aerogenes DSM 30053; experiment: fold change of Histamine concentration vs plate DMSO controls (fold change (ratio)); higher = more amine produced, active = hit call of the paper (significant change in both replicates, either direction)
Outline: (§2)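 In 80 µL wells, cultures of four gut bacterial strains in mGAM started at OD 0.1 before a 1:1 dilution and grew anaerobically at 37 °C for 27 h. Compounds were added to 20 µM final, except sweeteners at 50 µM final. After extraction of whole cultures with cold acetonitrile/methanol plus 0.1% formic acid and centrifugation, amines were measured by LC–triple-quadrupole MS in dynamic MRM mode against external calibration curves, with within-batch drift correction. Values give fold change over DMSO controls on the same plate, averaged across 2 biological replicates.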

[6] = system: Clostridium sporogenes DSM 1664; experiment: fold change of Tryptamine concentration vs plate DMSO controls (fold change (ratio)); higher = more amine produced, active = hit call of the paper (significant change in both replicates, either direction)
Outline: as §2

[7] = system: Ruminococcus gnavus DSM 108212; experiment: as above
Outline: as §2

Escherichia coli IAI1 [8] = experiment: fold change of Putrescine concentration vs plate DMSO controls (fold change (ratio)); higher = more amine produced, active = hit call of the paper (significant change in both replicates, either direction)
Outline: as §2

[9] = system: Klebsiella aerogenes DSM 30053; experiment: as above
Outline: as §2

Escherichia coli IAI1 [10] = experiment: fold change of Cadaverine concentration vs plate DMSO controls (fold change (ratio)); higher = more amine produced, active = hit call of the paper (significant change in both replicates, either direction)
Outline: as §2

[11] = system: Klebsiella aerogenes DSM 30053; experiment: as above
Outline: as §2

[12] = system: Ruminococcus gnavus DSM 108212; experiment: fold change of 2-Phenylethylamine concentration vs plate DMSO controls (fold change (ratio)); higher = more amine produced, active = hit call of the paper (significant change in both replicates, either direction)
Outline: as §2

| SMILES | growth [1] | growth (Escherichia coli IAI1 [2]) | growth [3] | growth [4] | fold change of Histamine concentration [5] | fold change of Tryptamine concentration [6] | fold change of Tryptamine concentration [7] | fold change of Putrescine concentration (Escherichia coli IAI1 [8]) | fold change of Putrescine concentration [9] | fold change of Cadaverine concentration (Escherichia coli IAI1 [10]) | fold change of Cadaverine concentration [11] | fold change of 2-Phenylethylamine concentration [12] |
| --- | --- | --- | --- | --- | --- | --- | --- | --- | --- | --- | --- | --- |
| C[N+]1(C)[C@@H]2CC[C@H]1C[C@@H](OC(=O)C(CO)c1ccccc1)C2 (stereo partly drawn) [Methylatropine nitrate] | 0.875 | 0.835 | 0.989 | 0.97 | 0.978 (inactive) | 0.99 (inactive) | 1 (inactive) | 0.932 (inactive) | 1.02 (inactive) | 1.07 (inactive) | 1.01 (inactive) | 0.956 (inactive) |
| C=C(C)[C@@H]1[C@H]2OC(=O)[C@@H]1[C@]1(O)C[C@H]3O[C@]34C(=O)O[C@H]2[C@]14C [Picrotoxinin] | 1 | 0.983 | 1.04 | 1.15 | 0.896 (inactive) | 1.01 (inactive) | 1.02 (inactive) | 0.898 (inactive) | 0.932 (inactive) | 0.998 (inactive) | 0.987 (inactive) | 1.03 (inactive) |
| CCOc1ccc(C(C)(C)COCc2cccc(Oc3ccccc3)c2)cc1 | 1.14 | 1.03 | 1.01 | 1.13 | 0.97 (inactive) | 1.03 (inactive) | 1.05 (inactive) | 1.01 (inactive) | 0.984 (inactive) | 0.969 (inactive) | 1.05 (inactive) | 1.05 (inactive) |
| O=C(O)C(F)(F)C(F)(F)C(F)(F)C(F)(F)C(F)(F)C(F)(F)C(F)(F)F [PFOA (Perfluorooctanoic acid)] | 0.946 | 1.02 | 0.999 | 0.985 | 1.02 (inactive) | 0.979 (inactive) | 0.94 (inactive) | 1.03 (inactive) | 1 (inactive) | 1.02 (inactive) | 0.992 (inactive) | 0.878 (inactive) |
| CCCN1C[C@H](CSC)C[C@@H]2c3cccc4[nH]cc(c34)C[C@H]21 [Pergolide mesylate] | 0.995 | 0.953 | 0.998 | 0.982 | 0.953 (inactive) | 0.969 (inactive) | 1.02 (inactive) | 0.968 (inactive) | 0.993 (inactive) | 1.06 (inactive) | 1.01 (inactive) | 1.04 (inactive) |
| Oc1ccccc1-c1ccccc1 | 1 | 1.12 | 0.949 | 1.21 | 0.959 (inactive) | 0.993 (inactive) | 0.973 (inactive) | 0.955 (inactive) | 0.993 (inactive) | 1.01 (inactive) | 0.998 (inactive) | 0.965 (inactive) |
| CN1CCC2(C)c3cc(O)ccc3N(C)C12 (single isomer, unassigned; (-)) [(-) Eseroline fumarate salt] | 1.01 | 1.04 | 1.03 | 1.16 | 1 (inactive) | 1.02 (inactive) | 0.951 (inactive) | 0.99 (inactive) | 1 (inactive) | 0.994 (inactive) | 0.995 (inactive) | 0.954 (inactive) |
| CO[C@]12C[C@@H](COC(=O)c3cncc(Br)c3)CN(C)[C@@H]1Cc1cn(C)c3cccc2c13 [Nicergoline] | 0.937 | 1 | 1.03 | 0.96 | 0.955 (inactive) | 0.994 (inactive) | 0.968 (inactive) | 0.98 (inactive) | 0.99 (inactive) | 0.908 (inactive) | 1.02 (inactive) | 0.888 (inactive) |
| Oc1ccc2c3c1O[C@H]1[C@@H](O)CC[C@@]4(O)[C@@H](C2)N(CC2CCC2)CC[C@]314 [Nalbuphine hydrochloride] | 0.891 | 0.895 | 0.923 | 1.08 | 1 (inactive) | 1 (inactive) | 0.957 (inactive) | 1.04 (inactive) | 1.01 (inactive) | 1.01 (inactive) | 1.01 (inactive) | 0.922 (inactive) |
| CC(O)(CS(=O)(=O)c1ccc(F)cc1)C(=O)Nc1ccc(C#N)c(C(F)(F)F)c1 (stereo not drawn) [Bicalutamide] | 1.06 | 1.01 | 1.08 | 1.15 | 0.914 (inactive) | 1.09 (inactive) | 1.06 (inactive) | 1.08 (inactive) | 0.973 (inactive) | 1.01 (inactive) | 1.02 (inactive) | 1.04 (inactive) |
| CC1COC(Cn2cncn2)(c2ccc(Oc3ccc(Cl)cc3)cc2Cl)O1 (stereo not drawn) | 1.16 | 1.02 | 1.01 | 1.13 | 1.01 (inactive) | 0.964 (inactive) | 0.934 (inactive) | 1.02 (inactive) | 0.996 (inactive) | 0.995 (inactive) | 0.995 (inactive) | 0.954 (inactive) |
| C[C@]12CC[C@H](O)C[C@H]1CC[C@@H]1[C@@H]2C[C@@H](O)[C@]2(C)[C@@H](C3=CC(=O)OC3)CC[C@]12O [Digoxigenin] | 0.957 | 1.07 | 1.03 | 0.974 | 0.938 (inactive) | 1.04 (inactive) | 1.12 (inactive) | 1.04 (inactive) | 0.964 (inactive) | 1.01 (inactive) | 1.01 (inactive) | 1.12 (inactive) |
| CC(Oc1ccc(Oc2nc3ccc(Cl)cc3o2)cc1)C(=O)O (racemic) | 1.06 | 1.04 | 1.02 | 1.01 | 0.989 (inactive) | 1 (inactive) | 1 (inactive) | 1.03 (inactive) | 1.01 (inactive) | 0.937 (inactive) | 1.02 (inactive) | 1.01 (inactive) |
| CC(Oc1ccc(Oc2ncc(C(F)(F)F)cc2Cl)cc1)C(=O)O (stereo not drawn) | 1.02 | 1.03 | 1.01 | 0.977 | 0.989 (inactive) | 0.943 (inactive) | 0.974 (inactive) | 1.05 (inactive) | 0.988 (inactive) | 1.04 (inactive) | 0.981 (inactive) | 0.982 (inactive) |
